Where “and” joins values, the source holds several entries; their conditions need not be identical. Equal values may be shown once. Records with an inconclusive call do not appear. Calls of active or inactive are those of the source. Unless noted, the call rests on the fitted dose curve; in most records, active means well fitted curve in the direction sought with a large enough effect in the repeat runs; inconclusive means weak or mixed curves; inactive means no such curve, though single readings can be large; an effect the other way counts as inactive or inconclusive.
What was measured:
[1] = target: Progesterone receptor (Homo sapiens) (UniProt P06401); assay: qHTS assay to identify small molecule agonists of the progesterone receptor (PR) signaling pathway (AID 1346784; calls by dose curve; further: nearly all actives have a fitted effect of over 30% in size)
Progesterone receptor (Homo sapiens), sequence (P06401 whole entry, looked up): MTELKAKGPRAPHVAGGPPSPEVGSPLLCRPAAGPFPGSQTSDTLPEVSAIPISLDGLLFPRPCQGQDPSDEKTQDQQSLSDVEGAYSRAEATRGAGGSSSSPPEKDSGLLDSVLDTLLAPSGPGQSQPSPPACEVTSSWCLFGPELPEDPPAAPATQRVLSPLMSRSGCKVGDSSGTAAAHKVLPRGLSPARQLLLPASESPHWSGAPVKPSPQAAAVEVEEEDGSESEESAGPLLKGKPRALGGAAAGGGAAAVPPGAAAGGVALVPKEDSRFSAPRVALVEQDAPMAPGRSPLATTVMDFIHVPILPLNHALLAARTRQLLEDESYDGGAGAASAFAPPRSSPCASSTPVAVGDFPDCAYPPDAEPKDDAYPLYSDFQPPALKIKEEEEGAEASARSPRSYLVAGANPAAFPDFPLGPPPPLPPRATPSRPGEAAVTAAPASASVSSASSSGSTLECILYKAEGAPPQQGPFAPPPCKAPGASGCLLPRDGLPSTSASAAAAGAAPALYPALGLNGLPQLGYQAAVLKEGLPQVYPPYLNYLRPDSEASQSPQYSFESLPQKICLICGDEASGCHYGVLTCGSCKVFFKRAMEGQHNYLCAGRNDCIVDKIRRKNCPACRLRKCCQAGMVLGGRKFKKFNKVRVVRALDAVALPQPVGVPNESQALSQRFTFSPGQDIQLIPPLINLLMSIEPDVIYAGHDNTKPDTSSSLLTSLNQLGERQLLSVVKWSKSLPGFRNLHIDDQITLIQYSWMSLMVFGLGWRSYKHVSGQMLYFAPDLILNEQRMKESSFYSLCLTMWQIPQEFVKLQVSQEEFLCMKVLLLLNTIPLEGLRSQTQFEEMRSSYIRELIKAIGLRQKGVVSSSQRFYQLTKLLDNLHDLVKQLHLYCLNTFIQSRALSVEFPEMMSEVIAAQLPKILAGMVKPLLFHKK
Outline: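 Agonist qHTS: compounds pinned onto 3,000 PR-UAS-bla HEK 293T cells per well in charcoal-stripped serum medium, 16hr at 37C, then beta-lactamase activity measured by LiveBLAzer FRET fluorescence after 2 hours at room temperature.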

[2] = target: Progesterone receptor (Homo sapiens) (UniProt P06401); assay: qHTS assay to identify small molecule antagonists of the progesterone receptor (PR) signaling pathway (AID 1346795; active means well fitted inhibition curve with a large enough effect in the signal ratio in the repeat runs, not every such curve was filed as active; the % refers to the signal ratio; further: potency means the concentration at half of the fitted maximal effect)
Outline: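 Antagonist mode with agonist R5020 at 1 nM final and 16 hr incubation at 37C. Reporter was beta-lactamase driven by UAS in HEK293T (PR-UAS-bla), 2% charcoal-stripped serum; signal from LiveBLAzer FRET substrate, 2 hr at room temperature.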

[3] = qHTS assay to identify small molecule antagonists of the progesterone receptor (PR) signaling pathway - cell viability counter screen (AID 1346798); further: nearly all actives have a fitted effect of over 50% in size; further: potency means the concentration at half of the fitted maximal effect
Outline: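 Cytotoxicity read as CellTiter-Glo luminescence (30 min, room temperature) in the same wells as the beta-lactamase readout. HEK293T PR-UAS-bla cells in charcoal-stripped 2% FBS received compound and R5020, then 16 h at 37C, 5% CO2.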

[4] = qHTS assay to identify small molecule agonists of the progesterone receptor (PR) signaling pathway - cell viability counter screen (AID 1346799; calls by dose curve; further: nearly all actives have a fitted effect of over 45% in size; further: potency means the concentration at half of the fitted maximal effect)
Outline: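 Cytotoxicity measured by CellTiter-Glo luminescence (30 min, RT) in the same wells as the PR beta-lactamase agonist read. Those HEK293T cells had 16 h compound treatment at 37 C in 2% charcoal-stripped FBS medium.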

[5] = qHTS assay to identify small molecule antagonists of the TGF-beta/Smad signaling pathway - cell viability counter screen (AID 1346824); further: nearly all actives have a fitted effect of over 50% in size; further: potency means the concentration at half of the fitted maximal effect
Outline: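 SBE-bla HEK 293T cells were plated overnight at 37 C, then given compounds in DMSO plus TGF-beta1 (added as 0.25 ng/mL solution) for 5 hr. After the bla read, CellTiter-Glo was added to the same wells and luminescence read after 30 min at room temperature.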

[6] = qHTS assay to identify small molecule agonists of the TGF-beta/Smad signaling pathway - cell viability counter screen (AID 1346829); further: nearly all actives have a fitted effect of over 45% in size; further: potency means the concentration at half of the fitted maximal effect
Outline: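 HEK 293T SBE-bla line, 5 hr compound exposure at 37 C, multiplexed CellTiter-Glo viability read by luminescence.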

[7] = qHTS assay to identify small molecule agonists of the TGF-beta/Smad signaling pathway (AID 1346859; active means well fitted activation curve with a large enough effect in the signal ratio in the repeat runs, not every such curve was filed as active; the % refers to the signal ratio; further: series mostly up to about 77 µM)
Outline: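 Fluorescence (ex 405 nm; em 460 and 530 nm) was read 2 h after LiveBLAzer FRET substrate at RT. The preceding compound treatment of overnight-plated SBE-bla HEK293T cells lasted 5 h at 37 C.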

[8] = qHTS assay to identify small molecule agonists of the estrogen receptor alpha (ER-alpha) signaling pathway in the presence of an antagonist - cell viability counter screen (AID 1259386);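 further: cells exposed to compounds for 22 h at 37 °C before the viability read; nearly all actives have a fitted effect of over 30% in size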; further: potency means the concentration at half of the fitted maximal effect
Outline: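 Using estrogen-depleted VM7Luc4E2 cells, the 15-concentration compound series was applied together with 10.0nM ICI-182,780 and incubated 22hr at 37C/5% CO2. Cell viability was then scored by CellTiter-Fluor.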

[9] = target: Thyrotropin-releasing hormone receptor (Homo sapiens) (UniProt P34981); assay: qHTS assay to identify small molecule antagonists of the thyrotropin-releasing hormone receptor (TRHR) signaling pathway (AID 1346877; active means well fitted inhibition curve with a large enough effect in the repeat runs, not every such curve was filed as active; further: series mostly up to about 51 µM)
Thyrotropin-releasing hormone receptor (Homo sapiens), sequence (P34981 whole entry, looked up): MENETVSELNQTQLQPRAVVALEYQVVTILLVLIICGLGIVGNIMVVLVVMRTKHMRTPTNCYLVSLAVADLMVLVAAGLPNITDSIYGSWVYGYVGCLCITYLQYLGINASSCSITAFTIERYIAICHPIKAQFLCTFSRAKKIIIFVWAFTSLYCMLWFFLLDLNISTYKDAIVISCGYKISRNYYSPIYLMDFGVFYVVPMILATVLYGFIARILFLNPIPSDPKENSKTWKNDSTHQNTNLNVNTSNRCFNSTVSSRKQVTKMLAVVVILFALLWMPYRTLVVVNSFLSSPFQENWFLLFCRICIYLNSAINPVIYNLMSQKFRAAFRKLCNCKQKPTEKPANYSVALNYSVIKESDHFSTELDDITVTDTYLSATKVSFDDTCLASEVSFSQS
Outline: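 Calcium signal in dye-loaded TRHR/HEK293 cells; compounds added 5 min before TRH (1 nM final); fluorescence monitored 3 min at 1 s steps.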

[10] = target: Thyrotropin-releasing hormone receptor (Homo sapiens) (UniProt P34981); assay: qHTS assay to identify small molecule agonists of the thyrotropin-releasing hormone receptor (TRHR) signaling pathway (AID 1346891; calls by dose curve; further: series mostly up to about 58 µM)
Outline: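 Agonist-mode intracellular calcium readout: kinetic fluorescence over 3 min at 1 s intervals after compound addition to TRHR-HEK293 cells (18 h seeded, 2 h dye-loaded at 37 C). Fifteen concentrations, triplicates.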

Measured: Potency

CCNc1nc(Cl)nc(NC(C)(C)C#N)n1
inactive: [1] | [2] | [3] | [4] | [5] | [6] | [7]

CC(C)(c1ccccc1)c1ccc(O)c(C(C)(C)c2ccccc2)c1
inactive: [9] | [10]
active: [8] 68 µM | [4] 42.9 µM and 27.3 µM | [5] 54.4 µM and 43.6 µM | [6] 48.5 µM and 43.6 µM

O=C(O)CF
inactive: [8] | [1] | [2] | [4] | [5] | [6] | [7] | [9] | [10]

CCC[CH2][Sn]([Cl])([CH2]CCC)[CH2]CCC
active: [8] 10.9 µM and 30.6 µM | [3] 1.73 µM and 3.44 µM | [4] 1.73 µM and 2.17 µM | [5] 1.38 µM and 2.19 µM | [6] 1.55 µM and 977 nM

Brc1ccc(Br)cc1
inactive: [1] | [2] | [3] | [4] | [5] | [6] | [7]

CCOP(=S)(OCC)OP(=S)(OCC)OCC
inactive: [8] | [1] | [2] | [4] | [5] | [6] | [7] | [10]

COc1ccc(CO)cc1
inactive: [8] | [1] | [2] | [4] | [5] | [6] | [7] | [10]

CC(C)CON=O
inactive: [8] | [1] | [2] | [4] | [5] | [6] | [7]

CC(C)Nc1nc(Cl)nc(NC(C)C)n1
inactive: [8] | [1] | [2] | [4] | [5] | [6] | [7] | [10]

S=c1[nH]c2ccccc2[nH]1
active: [2] 30.7 µM
inactive: [8] | [1] | [4] | [5] | [6] | [7] | [10]

Cl
inactive: [8] | [1] | [2] | [4] | [5] | [6] | [7]

O=[N+]([O-])/N=C1\NCCN1Cc1ccc(Cl)nc1
inactive: [8] | [1] | [2] | [4] | [5] | [6] | [7] | [10]

Clc1ccc(C(Cl)(Cl)Cl)cc1
inactive: [8] | [1] | [2] | [4] | [5] | [6] | [7] | [9] | [10]

CC(C)=CC1C(C(=O)OCN2C(=O)C3=C(CCCC3)C2=O)C1(C)C (stereo not given)
inactive: [8] | [1] | [2] | [3] | [5] | [6] | [9] | [10]

CNC(=S)S
inactive: [8] | [1] | [2] | [4] | [5] | [6] | [7] | [9] | [10]

COc1ccc(C=O)cc1OC
inactive: [8] | [1] | [4] | [5] | [6] | [7] | [9] | [10]

N#Cc1cccnc1
inactive: [8] | [1] | [2] | [4] | [5] | [6] | [7] | [10]

O=[N+]([O-])c1ccc(Cl)c([N+](=O)[O-])c1
active: [8] 31.1 µM and 27.3 µM | [2] 24.3 µM | [3] 31.1 µM and 27.3 µM | [4] 27.7 µM and 27.3 µM | [5] 55.8 µM and 34.7 µM | [6] 24.5 µM
inactive: [9] | [10]

CC(C)Nc1ccc(Nc2ccccc2)cc1
inactive: [5] | [6] | [7] | [10]
active: [8] 60.9 µM | [2] 30.5 µM and 27.3 µM

Cc1ccc(N=CN(C)C=Nc2ccc(C)cc2C)c(C)c1
inactive: [8] | [1] | [2] | [4] | [5] | [6] | [7] | [9] | [10]

O=C(O)c1nn(Cc2ccc(Cl)cc2Cl)c2ccccc12
inactive: [8] | [1] | [2] | [4] | [5] | [6] | [9] | [10]

CCOP(=S)(OCC)SCn1c(=O)oc2cc(Cl)ccc21
inactive: [8] | [1] | [4] | [5] | [6] | [7] | [9] | [10]

N#Cc1c(Cl)c(Cl)c(Cl)c(C#N)c1Cl
inactive: [7]
active: [8] 23.9 µM and 54.5 µM | [2] 3.37 µM and 3.86 µM | [4] 21.3 µM and 19.3 µM | [5] 48 µM and 49 µM | [6] 48 µM and 54.9 µM

CC1CC(=O)O1 (stereo not given)
inactive: [8] | [1] | [2] | [4] | [5] | [6] | [7]

Nc1ncn[nH]1
inactive: [8] | [1] | [2] | [4] | [5] | [6] | [7]

[CH3][Sn]([Cl])([Cl])[Cl]
inactive: [1] | [2] | [3] | [4] | [5] | [6] | [7] | [10]

C[C@]12CCC(=O)C=C1CC[C@@H]1[C@@H]2CC[C@@]2(C)[C@H]1CC[C@]2(C)O
inactive: [2] | [5] | [6] | [7] | [10]

COc1ccc(O)c(C(C)(C)C)c1
inactive: [2] | [4] | [5] | [6] | [7]

CN(C)P(=O)(N(C)C)N(C)C
inactive: [1] | [2] | [3] | [4] | [5] | [6] | [7] | [10]

From PubChem BioAssay (Tox21)
